# Reference: PubChem BioAssay AID2314 (National Center for Advancing Translational Sciences (NCATS), 2010)
# Screen size: about 300,000 compounds; about 37,000 (12%) were called active. No stated cut-off is given here; in the data, active means max response mostly above about 13% (no sharp cut-off); inactive means mostly below about 14%. The list comes from a sample in which actives are over-represented; it also holds similar structures and randomly drawn compounds.
# Assay: Cycloheximide Counterscreen for Small Molecule Inhibitors of Shiga Toxin; further: read at 38.3 µM for the half of the compounds with a filed dose; 0% is about no effect
# Conditions: cell reporter, cycloheximide protein synthesis inhibition counterscreen; active compounds read high
row,Compound,max response
1,COc1ccc(S(=O)(=O)c2c[nH]c(=S)[nH]c2=O)cc1Cl,-3.71% (inactive)
2,CC(=O)c1ccc(N2CCN(C(=O)CCNC(=O)Cn3ccc4ccccc4c3=O)CC2)cc1,-4.48% (inactive)
3,Cc1ccc2nc(-c3ccncc3)cc(C(=O)Nc3ccc4c(c3)OCCO4)c2c1,7.28% (inactive)
4,CC1CCN(c2oc(-c3ccccc3F)nc2C#N)CC1,28.8% (active)
5,COC(=O)c1ccc(Oc2nc(NC(C)C)nc(SC)n2)cc1,9.19% (active)
6,C[C@]1(C(=O)NCCc2c[nH]c3ccccc23)C=C[C@@H](Cc2ccccc2)N1C(=O)c1ccccc1,11.9% (inactive)
7,Cc1ccc(OCc2cc(C(=O)N(C)CCc3ccccc3)no2)cc1C,62.4% (active)
8,COc1cccc(NC(=S)NCc2ccccn2)c1,72.3% (active)
9,Cc1cccc(-n2c(C)cc(/C=N/NC(N)=S)c2C)c1,9.86% (inactive)
10,CSc1ncc(C(=O)NCCCc2ccccc2)c(C)n1,10.8% (inactive)
11,CC(=O)Nc1ccccc1C(=O)C(=O)Nc1ccc(F)cc1,11.7% (inactive)
12,Cc1cc2nc(-c3ccc(NC(=O)c4cccnc4)cc3)oc2cc1C,32.1% (active)
13,COC(=O)c1ccccc1NC(=S)NC(=O)c1ccccc1F,-2.77% (inactive)
14,COc1cccc(OC)c1OCCN1CCN(C(=O)c2ccco2)CC1,-3.58% (inactive)
15,Cc1ccc(C(=O)Nc2nnc(C3=COCCO3)o2)cc1C,14.8% (active)
16,Cc1c(C)c2c(OCC(=O)NCCCO)cc3c(c2oc1=O)CCC(C)(C)O3,0.89% (inactive)
17,C/C(CC(=O)Nc1cccc(C(F)(F)F)c1)=N\NC(=O)C(=O)NCC(C)C,-3.56% (inactive)
18,C=CCOc1nc2c(c(=O)n(C)c(=O)n2C)n1Cc1ccc(Cl)cc1Cl,-2.08% (inactive)
19,Cc1nn(CC(=O)Nc2ccc(F)cc2)c(=O)c2ccccc12,6.83% (inactive)
20,O=C(c1cc(-c2ccc(F)cc2)on1)N1CCN(c2ccc(F)cc2)CC1,-2.49% (inactive)
21,CN(NS(=O)(=O)c1cccs1)c1ncc(C(F)(F)F)cc1Cl,-0.853% (inactive)

row,Compound,max response
1,CN(C)c1nc(-c2cccnc2)nc(-c2ccc(Cl)cc2)c1C#N,-4.98% (inactive)
2,C/C(CC(=O)N1CCN(C=O)CC1)=N\NC(=O)c1ccc(Br)cc1,7.55% (inactive)
3,CC(C)C(C)NC(=O)COc1nc2ccccc2nc1N(C)C1CCCCC1 (configuration not stated),-4.63% (inactive)
4,COc1ccc(C(=O)Nc2nncs2)c(OC)c1,34.6% (active)
5,Cc1ccc2cc(/C=N/Nc3ccc(C(=O)O)cc3)c(Cl)nc2c1,33.1% (active)
6,Cc1ccc(OC(=O)c2cc3ccccc3o2)cc1,13.6% (inactive)
7,CC(=O)c1nn(-c2cccc(C(F)(F)F)c2)c(=O)[nH]c1=O,-1.16% (inactive)
8,C/C(=N\Nc1ncc(Cl)cc1Cl)c1cccs1,45.9% (active)
9,C=CCN(C(=O)Cn1ncc2c1-c1cc(C)ccc1OC2)c1ccccc1,-3.22% (inactive)
10,COc1ccc(N2C(=O)NC(NS(=O)(=O)c3ccc(Cl)cc3)(C(F)(F)F)C2=O)cc1 (configuration not stated),-5.1% (inactive)
11,O=C(NNc1c2ccccc2nc2ccccc12)c1cc2ccccc2cc1O,-1.17% (inactive)
12,COc1ccc(NC(=S)NCCNC(C)=O)cc1,0.644% (inactive)
13,CN(C)/C=C(/C(=O)c1ccc(Cl)cc1)S(=O)(=O)c1ccccc1,50.5% (active)
14,COc1cccc(CCNC(=O)c2cccc(NC(=O)C3=C(C)OCCS3)c2)c1,12% (inactive)
15,CSc1ncccc1C(=O)OCC(=O)N1CCOCC1,-5.04% (inactive)
16,CCOc1ccc(NC(=O)CC2NCCNC2=O)cc1 (configuration not stated),0.991% (inactive)
17,O=C(c1cncc(Br)c1)N1CCN(c2ccc([N+](=O)[O-])cc2)CC1,-2.1% (inactive)
18,O=C(NCc1ccco1)/C(=C/c1ccco1)NC(=O)c1ccccc1,-7.97% (inactive)
19,COc1ccc2c(-c3ccccc3)cc(SCC(=O)N(C)C3CCS(=O)(=O)C3)nc2c1 (configuration not stated),-1.72% (inactive)
20,Cc1cc(C)cc(C(=O)NCCN2CCOCC2)c1,-3.62% (inactive)
21,CCC(CC)COC(=O)C1=C(C)NC(=O)NC1c1ccc([N+](=O)[O-])cc1 (configuration not stated),-4.34% (inactive)

row,Compound,max response
1,CCN(CC)C(=O)CSc1nnc(-c2cnccn2)n1-c1ccc(C)cc1,0.416% (inactive)
2,N#CC(C#N)=CN=c1ccn(Cc2ccc(Cl)cc2Cl)cc1,-0.809% (inactive)
3,COc1cc(/C=C2/C(=O)ON=C2C)ccc1OCc1cccc(F)c1,27.9% (inactive)
4,Cc1ccc2c(c1)NCC(C(=O)NC1CCC(C)CC1)O2 (configuration not stated),41.1% (active)
5,CNC(=O)c1[nH]cnc1C(=O)N[C@@H](CC(C)C)C(=O)OCc1ccccc1,0.929% (inactive)
6,CC(c1ccccc1)n1c(NCCCn2ccnc2)nc2c1c(=O)[nH]c(=O)n2C (configuration not stated),-2.03% (inactive)
7,Cc1ccccc1/C=C\c1nc(O)c([N+](=O)[O-])c(=O)[nH]1,-5.68% (inactive)
8,COc1ccc2[nH]c(=O)c(CNc3ccc(C)c(C)c3)cc2c1,15% (active)
9,CC(=O)NN1C(=O)c2ccccc2NC1c1ccccc1 (configuration not stated),-3.65% (inactive)
10,Cc1[nH]c2ccccc2c1SCC(=O)Nc1nccs1,29.5% (active)
11,CCOC(=O)C1CCCN(S(=O)(=O)c2ccc3c(c2)C(C)(C)C(=O)N3C)C1 (configuration not stated),-2.15% (inactive)
12,CCOc1ccc2nc(N(CCN(C)C)C(=O)c3ccc4ccccc4c3)sc2c1,8.51% (inactive)
13,N=C(N)SCc1cccc2ccccc12,-4.81% (inactive)
14,COc1cccc(C2Nc3cccc4cccc(c34)N2)c1,1.12% (inactive)
15,O=C(c1ccc(N2CCOCC2)c([N+](=O)[O-])c1)N1CCN(S(=O)(=O)c2cccs2)CC1,-2% (inactive)
16,CC(=O)Nc1nc(C)c(-c2csc(Nc3ccc(S(N)(=O)=O)cc3)n2)s1,-0.544% (inactive)
17,Nc1ccc(Oc2ccc(Cl)cc2)cc1,10.9% (inactive)
18,CS(=O)(=O)c1ccc2nc(NC(=O)C3C4C=CC(C4)C3C(=O)O)sc2c1 (configuration not stated),2.94% (inactive)
19,CC(C)CNC(=O)C(=O)Nc1ccc(N(C)C)cc1,38.6% (active)
20,COc1ccccc1Nc1nc(N)nc(CSC(=S)N2CCOCC2)n1,23.7% (active)
